Test results from PubChem BioAssay (EPA / NIEHS).
Where “and” joins values, the source holds several entries; their conditions need not be identical. Identical values can stand only once. Results filed as inconclusive are left out. A structure can be active in one record and inactive in another. Calls of active or inactive are those of the source. The calls were made as follows: active = hit-call score of the fitted dose curve at least 0.9, where 1 is the maximum; inconclusive = response in the unintended direction; inactive = score below 0.9.

Assay: TOX21_p53_BLA_p3_viability: Viability Assessment in the Tox21 HCT-116 p53 Agonism Beta-lactamase Assay, Phase 3 (AID 2283593);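 also: cells exposed to compound for 16 h before reading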
Text: TOX21_p53_BLA_p3 is a cell-based, single-readout assay that uses HCT116, a human intestinal cell line, […] in a 1536-well plate.TOX21_p53_BLA_p3_viability is an assay readout measuring cellular ATP content and detected with CellTiter-Glo Luciferase-coupled ATP quantitation.TOX21_p53_BLA_p3_viability used a type of viability reporter where loss-of-signal activity can be used to understand changes in the cell viability. Furthermore, this assay endpoint can be referred to as a secondary readout, because this assay has produced multiple assay endpoints where this one serves a viability function. To generalize the intended target to other relatable targets, this assay endpoint is annotated to the cell cycle intended target family, where the subfamily is cytotoxicity.
Thawing Method: Place 14 mL of pre-warmed thaw medium into a 15 mL of conical tub. Remove the vial of cells to be thawed from liquid nitrogen and thaw rapidly by placing at 37C in a water bath with gentle agitation for 1-2 minutes. Decontaminate the vial by wiping with 70% ethanol before opening in a biological safety cabinet. Transfer the vial contents drop-wise into 14 mL of thaw medium in a sterile 15-mL conical tub. Centrifuge cells at 900 rpm for 4 minutes and resuspend in thaw medium. Transfer contents to the T75 tissue culture flask containing Thaw Medium and place flask in a humidified 37C/5% CO2 incubator. Switch to growth medium at first passage.Propagation Method: Aspirate medium, rinse once in DPBS, add 0.25% Trypsin/EDTA and swirl to coat the cell evenly. Add an equal volume of Growth Medium to inactivate Trypsin after 2-3 minutes incubation at 37C. Centrifuge cells at 900 rpm for 4 minutes and resuspend in growth medium. Cell should be passage or fed at least twice a week.Assay Protocol: Harvest cells from culture in growth medium and resuspend in assay medium. 2.2 Dispense 4000 cells/5 uL/well into 1536-well black/clear bottom plates using a Multidrop dispenser. After the cells were incubated at 37C for 5 hours, 23 nL of compounds dissolved in DMSO were transferred to the assay plate by a PinTool resulting in a 217-fold dilution. Incubate the plates for 16 hours at 37C, 5% CO2. Add 1 uL of 6X LiveBLAzer FRET B/G (CCF4-AM) Substrate Mixture to each well using a BioRAPTR dispenser and incubate the plates at room temperature for 2 hours. Measure fluorescence intensity at 460 and 530 nm emission and 405 nm excitation by an Envision detector. Data is expressed as the ratio of 460nm/530nm emissions. Add 4 uL of Cell-titer Glo to each well using BioRAPTR and incubate the plates at room temperature for […]. For cell viability readout that measures cytotoxicity, 4 ul/well of CellTiter-Glo reagent was added into the assay plates using a Flying Reagent Dispenser. After 30 min incubation at room temperature, the luminescence intensity in the plates was measured using a ViewLux plate reader.

| SMILES | outcome | AC50 |
| --- | --- | --- |
| COP(=S)(OC)SCN1C(=O)c2ccccc2C1=O | inactive |  |
| Cc1ccc(N)c(N)c1 | inactive |  |
| Cc1cc(N=Nc2ccccc2C)ccc1N | inactive |  |
| C=CCc1ccc2c(c1)OCO2 | inactive |  |
| Clc1ccc(C(c2ccc(Cl)cc2)C(Cl)Cl)cc1 |  | 79.1 µM (active) and 50.6 µM (active) |
| Clc1ccc(C(c2ccc(Cl)cc2)C(Cl)(Cl)Cl)cc1 | inactive | 77.1 µM (active) and 30.7 µM (active) |
| ClC1=C(Cl)[C@]2(Cl)[C@H]3[C@H]([C@@H]4C=C[C@H]3C4)[C@@]1(Cl)C2(Cl)Cl | inactive | 46 µM (active) |
| ClC1=C(Cl)C2(Cl)C3C(Cl)C=CC3C1(Cl)C2(Cl)Cl (stereo not given) |  | 46.1 µM (active) and 69.6 µM (active) |
| c1ccc2c(c1)-c1cccc3cccc-2c13 | inactive |  |
| CC(C)N(Cc1ccccc1)C(=O)C(C)(C)C | inactive |  |
| CN(C)[C@@H]1C(=O)C(C(N)=O)=C(O)[C@@]2(O)C(=O)C3=C(O)c4c(O)cccc4[C@@](C)(O)[C@H]3C[C@@H]12 | inactive |  |
| c1ccc(C2CO2)cc1 (stereo not given) | inactive |  |
| c1ccc2c(c1)oc1ccccc12 | inactive |  |
| CN(C)C(=O)Nc1ccc(Cl)cc1 | inactive |  |
| Oc1ccccc1Cl | inactive |  |
| CC(C)(C)C(O)(CCc1ccc(Cl)cc1)Cn1cncn1 (stereo not given) | inactive |  |
| CCCCCCCCCCCCCN1CC(C)OC(C)C1 (stereo not given) | inactive |  |
| Nc1ccc(Cl)cc1N | inactive |  |
| [Cl-].[Cl-].[Hg+2] | inactive | 68.5 µM (active) and 26.1 µM (active) |

| SMILES | outcome | AC50 |
| --- | --- | --- |
| Brc1ccc(Oc2ccccc2)cc1 | inactive |  |
| Clc1ccc(Cl)c(Cl)c1 | inactive |  |
| O=C1CCCO1 | inactive |  |
| CO[C@@H]1[C@H](OC(=O)NC(=O)CCl)CC[C@]2(CO2)[C@H]1[C@@]1(C)O[C@@H]1CC=C(C)C | inactive |  |
| CNC(=O)Oc1cccc2c1OC(C)(C)C2 | inactive |  |
| COC(=O)c1ccccc1N | inactive |  |
| COc1cc(C=O)cc2c1[C@H](COC(N)=O)[C@]1(OC(C)=O)ON2C[C@H]2[C@@H]1N2C(C)=O | inactive |  |
| CCC12COCN1COC2 | inactive |  |
| COC(=O)Nc1nc2ccccc2[nH]1 | inactive |  |
| Oc1ccc2ccc3cccc4ccc1c2c34 | inactive |  |
| O=[N+]([O-])c1ccc(Oc2ccc(Cl)cc2Cl)cc1 | inactive |  |
| CC(C)(C)OOC(C)(C)CCC(C)(C)OOC(C)(C)C | inactive |  |
| O=P(OCCCl)(OCCCl)OCCCl | inactive |  |
| OCCCl | inactive |  |
| N#CC(Br)(Br)C(N)=O | inactive |  |
| Nc1ccc(Oc2ccc(N)cc2)cc1 | inactive |  |
| CS(=O)(=O)NC(=O)c1cc(Oc2ccc(C(F)(F)F)cc2Cl)ccc1[N+](=O)[O-] | inactive |  |
| [As]#[In] | inactive |  |
